# Screening results deposited in PubChem BioAssay by The Scripps Research Institute Molecular Screening Center.
# A selection: hits, their analogues and other compounds. The true share with any hit is near 3.4%.
# ADAM10 inh – inhibits human ADAM10 | inhibition, % at 7 µM | O14672 | 370,000 tested, 0.62% active | recombinant ADAM10, EDANS/DABCYL FRET peptide cleavage, 3 h | AID 720582;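 active means inhibition above a per-campaign cutoff equal to the mean of compounds falling between control-based bounds plus 3 SD, cut at about 20% in these data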
# Target sequence (O14672 214-748 limits assumed): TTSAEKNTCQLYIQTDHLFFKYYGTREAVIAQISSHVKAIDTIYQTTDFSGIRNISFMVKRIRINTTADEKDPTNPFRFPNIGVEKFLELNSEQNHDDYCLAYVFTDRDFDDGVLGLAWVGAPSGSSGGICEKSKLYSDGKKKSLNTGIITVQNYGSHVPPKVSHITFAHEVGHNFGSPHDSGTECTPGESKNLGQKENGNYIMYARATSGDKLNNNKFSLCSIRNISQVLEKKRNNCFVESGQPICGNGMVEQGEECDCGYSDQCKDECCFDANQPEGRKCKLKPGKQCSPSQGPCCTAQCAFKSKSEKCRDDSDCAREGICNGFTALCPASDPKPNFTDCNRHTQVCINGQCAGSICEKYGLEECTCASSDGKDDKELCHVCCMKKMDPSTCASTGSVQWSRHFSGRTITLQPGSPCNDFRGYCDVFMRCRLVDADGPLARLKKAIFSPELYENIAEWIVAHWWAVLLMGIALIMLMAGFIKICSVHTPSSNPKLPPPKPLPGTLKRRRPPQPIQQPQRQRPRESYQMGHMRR
# proKLK7 act – activates the human kallikrein-7 zymogen | P49862 | activation, % at 7 µM | AID 652039 | purified proKLK7, EDANS-DABCYL substrate fluorescence; 100% is mature enzyme control, 0% vehicle | 370,000 tested, 0.9% active;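 active means activation above the mean of all tested compounds plus 3 SD, computed per campaign excluding outliers beyond control limits, cut at about 13% in these data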
# PLC-gamma1 inh – blocks human PLC-gamma1 enzyme activity; P19174; purified PLC-gamma1, fluorogenic substrate, fluorescence; inhibition, % at 12.2 µM; 370,000 tested, 0.84% active
# PLC-beta3 inh – PLC-beta3 (human) inhibition, primary screen; Purified PLC-beta3, fluorogenic substrate, fluorescence; inhibition, % at 12.2 µM; 370,000 tested, 0.18% active; in the data active means inhibition above about 11%
# ADAM17 inh – ADAM17 inhibition, QFRET primary screen; P78536; recombinant ADAM17, EDANS/DABCYL FRET peptide cleavage; inhibition, % at 6.95 µM; 370,000 tested, 0.83% active;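 active means inhibition above the mean of compounds lying between control limits plus 3 SD, set per campaign, cut at about 8.5% in these data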
# HGIII-sPLA2 inh – Inhibits HGIII-sPLA2 liposome hydrolysis, primary screen | Q9NZ20 | QFRET BODIPY PC-A2 liposome hydrolysis, fluorescence | inhibition, % at 12.2 µM | 370,000 tested, 0.56% active;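 active means inhibition above mean plus 3 SD of compounds lying within the high and low control bounds, cut at about 19% in these data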
# PLCg1 ctr – inhibits human PLC-gamma1 in PLC-beta3 counter-screen; AID 743258; 3,300 tested, 3.1% active; purified PLC-gamma1, fluorogenic substrate, fluorescence; inhibition, % at 12.3 µM; shares compounds with PLC-gamma1 inh
# PLCbeta3 conf – confirmation of human PLC-beta3 inhibitors; 3,300 tested, 1% active; inhibition, % at 12.3 µM; AID 743261; purified PLC-beta3, fluorogenic substrate fluorescence; shares compounds with PLC-gamma1 inh; in the data active means inhibition above about 11%
# A number is an active result; – = inactive; · = not tested or not shown. Unless noted, no stated cut-off is given here; in the data, active means inhibition above about 9.5%; inactive means the rest.
SMILES,ADAM10 inh,proKLK7 act,PLC-gamma1 inh,PLC-beta3 inh,ADAM17 inh,HGIII-sPLA2 inh,PLCg1 ctr,PLCbeta3 conf
O=C(CSc1nncc(=O)[nH]1)NC1CCCCC1,–,–,–,–,–,–,·,·
COc1cccc(N2CCN(CC(=O)NCc3ccccc3C)CC2)c1,–,–,–,–,–,–,·,·
CC(C)(C)c1ccc(OCC(O)CN2CCN(C(=O)c3ccccc3)CC2)cc1 (configuration not stated),–,–,14,–,–,–,–,–
CCCCn1nnnc1C(c1ccccc1)N1CCN(c2cccc(C(F)(F)F)n2)CC1 (configuration not stated),–,–,10.0,–,–,–,–,–
CCSc1cc(N2CCCC2)nc(-c2ccc(F)cc2)n1,–,–,–,11,–,–,–,–
CC1CN(c2ccc(Cl)cc2)c2nc3c(c(=O)[nH]c(=O)n3C)n2C1 (configuration not stated),–,–,10,–,–,–,–,–
Cn1cc(-c2cccc3nncn23)cn1,–,–,–,–,–,–,·,·
Cc1ccc(C2=N/C(=C\N(C)C)C(=O)O2)cc1,–,–,9.6,–,–,–,–,–
O=C(NCc1ccccc1)c1ccc(Cl)c(S(=O)(=O)N2CCCC2)c1,–,–,–,–,–,–,·,·
Cc1ccc(C(=O)NC(=S)NNC(=O)CCN2CCOCC2)cc1,–,–,9.6,–,–,–,–,–
CCOC(=O)CC[C@@]1(C(=O)OCC)C[C@@H](CC(=O)NCCCN2CCCC2=O)C(=O)N2CCCC=C21,–,–,–,–,–,–,·,·
COC(=O)c1cn[nH]c1NC(=S)Nc1ccc(C)cc1Cl,–,–,–,–,–,–,·,·
Cn1c(=O)c2c(ncn2CC(=O)OCC(=O)Nc2ccccc2Cl)n(C)c1=O,–,–,–,–,–,–,·,·
O=C(CCn1c(=S)oc2ccccc21)NC1CCCCCCC1,–,–,10.0,–,–,–,–,–
Cc1cc(OC(C)CCN2CCC(C(O)(c3ccccc3)c3ccccc3)CC2)ccc1Br (configuration not stated),–,–,–,–,–,–,·,·
COc1ccc(C[N+]2=C(N)NC3=C(C)Cn4c(=O)n(-c5ccccc5)c(=O)n4C3C2)c(OC)c1 (configuration not stated),–,–,–,–,–,–,·,·
COc1ccc(CCNC(=O)c2c(O)c3c([nH]c2=O)CCCC3)cc1,–,–,11,–,–,–,–,–
N#Cc1cc([N+](=O)[O-])cnc1Nc1ccccc1,–,–,10.1,12.5,–,–,–,–
O=C(NC(=S)NCCN1CCOCC1)c1ccc(F)cc1,–,–,–,–,–,–,·,·
NC1=NC(=O)/C(=C/c2cccs2)S1,–,–,14.7,–,–,–,–,–
O=C(N/C(=C\c1ccccc1)C(=O)N1CCCCCC1)c1ccccc1,–,–,9.6,–,–,–,–,–
Cc1ccccc1NC(=O)C(C)Sc1nnc(CN2CCCC2)n1Cc1ccccc1 (configuration not stated),–,–,10.2,–,–,–,–,–
COc1ccc(C(=O)NNC(=S)NC(=O)c2ccc(F)cc2)cc1Br,–,–,–,–,–,–,·,·
CCOc1cc(CNCCc2ccc(S(N)(=O)=O)cc2)ccc1OCc1ccc(Cl)cc1,–,–,20.7,–,–,–,–,–
S=C(NCc1ccco1)Nc1cccc(Cl)c1,–,–,–,–,–,–,·,·
SMILES,ADAM10 inh,proKLK7 act,PLC-gamma1 inh,PLC-beta3 inh,ADAM17 inh,HGIII-sPLA2 inh,PLCg1 ctr,PLCbeta3 conf
CCCCN(C)C(=O)c1cc2cc3ccc(OC)cc3nc2o1,–,–,–,–,–,–,·,·
COC(=O)c1sc(NC(=O)c2ccco2)nc1C,–,–,–,–,–,–,·,·
CC(O)c1nc2ccccc2n1CC(=O)N1CCN(c2ccccc2)CC1 (configuration not stated),–,–,11,–,–,–,–,–
COc1cc(NS(=O)(=O)c2ccc(NC(=O)CN3C(=O)c4ccccc4C3=O)cc2)nc(OC)n1,–,–,12.0,–,–,–,–,–
CCN(CC)C(=O)Oc1ccc(Br)cc1C(=O)Nc1ccc(F)cc1F,–,–,9.7,–,–,–,–,–
COC(=O)[C@]12C[C@H](CC(=O)NCc3ccc(C)o3)C(=O)N(CCc3ccc(OC)c(OC)c3)C1=C[C@H](C(C)(C)C)O[C@@H]2C,–,–,–,–,–,–,·,·
Fc1ccc(C(c2nnnn2C2CCCC2)N(Cc2ccco2)CC2CCCO2)cc1 (configuration not stated),–,–,11,12,–,–,–,–
CN(C)[C@H]1CCN([C@@H]2CS(=O)(=O)N[C@H]2COCc2ccccc2)C1,–,–,–,–,–,–,·,·
Cc1[nH]c2ccccc2c1CCCO,–,–,–,–,–,–,·,·
O=C(NCc1ccco1)c1ccc(N2CCCCC2)c([N+](=O)[O-])c1,–,–,–,–,–,–,·,·
C[C@@H]1[C@@H](O)C[C@@]2(C[C@H](O)c3cc(F)ccc3O2)O[C@H]1c1ccccc1Cl,–,–,–,–,–,–,·,·
CCOC(=O)C1=C(C)N(CCCC(=O)O)C(=O)NC1c1ccccc1OS(=O)(=O)c1ccc([N+](=O)[O-])cc1 (configuration not stated),–,–,12,–,–,–,–,–
O=C(OCC#CCSc1nnc(-c2ccc(F)cc2)o1)c1ccc(F)cc1,–,·,10.5,–,–,–,–,–
COc1ccc(C2(C(=O)Nc3ccc(OC)cc3OC)CCCC2)cc1,–,–,–,–,–,–,·,·
CC1(C)CC(=O)C(C2=NC3(CCCCCC3)Cc3ccccc32)=C(O)C1,–,–,10,–,–,–,–,–
CC(C)NC(=O)N[C@@H]1C[C@@H]2O[C@@H](CO)CC[C@@H]2O[C@@H]1CCc1ccc(-c2ccccc2F)cc1,–,–,–,–,–,–,·,·
CCCC/C=C1/[C@@H](C(C)C)N(Cc2ccc3c(c2)OCO3)C2=N[C@H](c3ccccc3)CC(=O)N21,–,·,–,11.1,–,–,–,–
CC1Cc2ccccc2N1C(=O)CSc1nc(-c2ccco2)cc(C(F)(F)F)n1 (configuration not stated),–,–,12.8,–,–,–,–,–
